From PubChem BioAssay AID1259240 (Keith Lab, Institute of Cancer Science, University of …, 2017)
The source made the active and inactive calls. No stated cut-off is given here; in the data, active means fold change mostly below about -2 (no sharp cut-off); inactive means mostly above about -1.8.

assay: TERT promoter activity modulators, primary screen, cell-based, luciferase reporter, human (AID 1259240); settings: A2780 TERT promoter luciferase reporter, 16 h; at 20 µM, fold versus average of vehicle-only wells

Question: Which fold change does the source give for `COc1ccc(-c2nc3s/c(=C\c4ccccc4)c(=O)n3n2)cc1OC` here?
Answer: 1.68 (inactive)

Question: For `Brc1c(C[n+]2ccccc2)nc2ccccn12`, which fold change is on record?
Answer: -1.91 (inactive)

Question: For `CCOC(=O)C1CCN(c2c(Nc3ccc4c(c3)OCCO4)c(=O)c2=O)CC1`, which fold change is on record?
Answer: -1.02 (inactive)

Question: For `COc1cc(Nc2nnc(Cc3ccncc3)c3ccccc23)cc(OC)c1OC`, which fold change is on record?
Answer: -1.31 (inactive)

Question: For `Cc1ccc(-n2c(-c3ccco3)nc3c(cnn3-c3ccccc3C)c2=O)cc1F`, which fold change is on record?
Answer: -1.09 (inactive)

Question: For `COCCN1C(=O)C(=O)/C(=C(\O)c2ccc(C)cc2)C12C(=O)N(C)c1ccccc12` (centres undefined), which fold change is on record?
Answer: -1.06 (inactive)

Question: For `Cc1ccc(Cn2nc(C)c(NC(=O)c3onc(C)c3Cl)c2C)cc1`, which fold change is on record?
Answer: 1.31 (inactive)

Question: For `Cc1nnc2ccc(N3CCC(C)CC3)nn12`, which fold change is on record?
Answer: 1.03 (inactive)

Question: For `CCOC(=O)c1ccc(N2C(=O)c3n[nH]c(-c4ccco4)c3C2c2ccc(C)cc2)cc1` (centres undefined), which fold change is on record?
Answer: -2.14 (active)

Question: For `c1nc(N2CCOCC2)c2sc3nc(N4CCOCC4)c4c(c3c2n1)CCCC4`, which fold change is on record?
Answer: -1.09 (inactive)

Question: With `c1ccn2c(SCc3ccc4c(c3)OCCO4)nnc2c1` as the compound, how does the fold change read?
Answer: 1.6 (inactive)

Question: With `c1ccc2c(NCCCN3CCOCC3)c3c(nc2c1)CCCC3` as the compound, how does the fold change read?
Answer: -1.45 (inactive)

Question: Which fold change does the source give for `CN(C)c1ccc(/C=C2/SC(=S)NC2=O)cc1` here?
Answer: -4.47 (active)

Question: For `CCc1nc2c(cnn2-c2ccc(F)cc2)c(=O)n1-c1ccc(OC)c(Cl)c1`, which fold change is on record?
Answer: 1.04 (inactive)

Question: Which fold change does the source give for `CN(Cc1ccccc1)C(=O)C1CCCN(S(=O)(=O)c2ccc3c(c2)oc(=O)n3C)C1` (centres undefined) here?
Answer: -1.14 (inactive)

Question: With `c1ccc(CNc2nc3ccccc3n3cnnc23)nc1` as the compound, how does the fold change read?
Answer: 1.11 (inactive)

Question: With `C=CCOc1ccc(-c2nc3s/c(=C\c4ccc(OC(C)=O)c(OC)c4)c(=O)n3n2)cc1` as the compound, how does the fold change read?
Answer: 1.33 (inactive)

Question: Which fold change does the source give for `Cc1cc(C)c2c(=O)n(CC(=O)NCCC3=CCCCC3)sc2n1` here?
Answer: 1.18 (inactive)

Question: For `O=C(NC1CCCCC1)C1CCCN(S(=O)(=O)c2cnc[nH]2)C1` (centres undefined), which fold change is on record?
Answer: -1.72 (inactive)

Question: For `CC(C)Oc1ccc(C2CC(=O)Nc3cc4c(cc32)OCCO4)cc1` (centres undefined), which fold change is on record?
Answer: 1 (inactive)

Question: With `O=C(Nc1ccc(F)c(F)c1)C1CCCN1S(=O)(=O)c1cccc2nsnc12` (centres undefined) as the compound, how does the fold change read?
Answer: -1.3 (inactive)

Question: For `COCCCN1CN=C(Nc2nc(C)c3ccc(C)cc3n2)NC1`, which fold change is on record?
Answer: -1.94 (inactive)

Question: Which fold change does the source give for `CCOC(=O)Cn1c(=O)oc2cc(S(=O)(=O)NCc3cccs3)ccc21` here?
Answer: -1.2 (inactive)

Question: For `Cc1noc(C(=O)Nc2cccc(Cl)c2)c1Cl`, which fold change is on record?
Answer: 1.73 (inactive)
